From PubChem BioAssay come the findings set out here.

Test [1] is described as follows: blockers of polyQ-driven CASP3 activation – cell-based (AID 1583). Conditions: polyglutamine-induced caspase-3 activation, cell assay; stronger effect = higher value;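 tested at 10 µM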.
A short description of test [2]: yeast 75Q aggregation reduction – 75Q-TubU reporter (AID 1593). Conditions: Yeast 75Q polyglutamine aggregation reporter.
Test [3] is described as follows: restoration of touch response, mutant HTT neurons – whole organism, C. elegans mechanosensory neurons, N-terminal huntingtin (AID 1599). Conditions: C. elegans polyQ-huntingtin mechanosensory neurons, stronger effect = higher value.
Test [4] in a line: blockers of cytochrome c efflux from mitochondria – biochemical, purified mitochondria (AID 1603).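 Note: mouse liver mitochondria challenged with calcium chloride; signal normalized to the plate average as 100%.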 Conditions: stronger effect = lower value.
Test [5] in a line: polyglutamine aggregate formation blockers (AID 1604). Conditions: polyglutamine-induced protein aggregation inhibition assay; stronger effect = higher value; tested at 2.5 µM.
Test [6] in a line: glutamate transport activators, MN-1 cells, MN-1 cell line (AID 1612).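 Note: tested at 1 µM final; 0% = mean of DMSO vehicle wells on each plate; positive means more glutamate uptake than control and negative means less.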 Conditions: MN-1 motor neuron cells, stronger effect = higher value.
A short description of test [7]: GFP-Q80 aggregate reduction, neuronal-like cells, cell-based, NGF-treated PC12, GFPQ80 (AID 1614).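 Note: lower means fewer inclusions and 0 means no inclusions at all.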 Conditions: PC12 NGF-treated GFP-polyQ80 inclusion reduction.
Test [8] can be described thus: 75Q-TubH aggregate inhibition, S. cerevisiae, yeast (AID 1616). Conditions: S. cerevisiae 75Q-TubH polyglutamine aggregation suppression; stronger effect = higher value.
Test [9] is described as follows: P. berghei load reduction in hepatocytes – cell-based, HepG2, luciferase luminescence, HepG2 viability, primary screen (AID 624349; in the data active = parasite load remaining mostly below about 12%, no sharp cut-off; inactive = mostly above about 10%;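 note: 100% = mean of DMSO negative control wells on the same plate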). Conditions: P. berghei liver stage in HepG2, luciferase luminescence, concentration not given here; parasite load remaining: stronger effect = lower value; viability: measured here: HepG2 viability without parasites.
In test [10] the target is 6-phosphogluconate dehydrogenase, decarboxylating (Homo sapiens) (UniProt P52209). The test is described as follows: inhibition of human phosphogluconate dehydrogenase – biochemical, recombinant enzyme, NADPH absorbance, primary screen (AID 1159550). Conditions: recombinant 6PGD, NADPH absorbance 341 nm; at 10 µM; stronger effect = higher value.
Test [11] can be described thus: EMT-state selective cytotoxicity in co-culture – imaging, PC-3E GFP, TEM4-18 mCherry, primary screen (AID 1345086;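 active = compounds killing one labelled cell type while sparing the other, by normalised counts and ratio limits, not self-fluorescent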;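 for all read-outs here: cells exposed to compound for 72 h before imaging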;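 for red/green cell ratio (normalised): normalised mesenchymal count divided by normalised epithelial count so high means epithelial killing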). Conditions: PC-3E GFP / TEM4-18 mCherry co-culture, imaging cell counts, at 1 µM; for red/green cell ratio (normalised): actives lie on both sides, counts scaled to control wells, 1 = unselective.
Test [12] deals with NAD(+) hydrolase SARM1 (Homo sapiens) (UniProt Q6SZW1). The test is described as follows: blocking NAD cleavage by SARM1 SAM-TIR – cell lysate, NAD-Glo luminescence (AID 1508614;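 active = compound whose remaining NAD level is above about 45 nM, limit read from the data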;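 note: higher remaining NAD means stronger inhibition of SARM1 NADase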). Conditions: SAM-TIR HEK293T lysate NADase, at 1 µM, stronger effect = higher value.
Test [13] deals with Mitogen-activated protein kinase 7 (Homo sapiens) (UniProt Q13164). The test is described as follows: Gal4-ERK5 driven luciferase induction – cell-based, HTS, primary screen (AID 1508626;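 active = luciferase signal above three times the same-plate solvent-only control wells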;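 note: luciferase driven by Gal4-ERK5 fusion binding five Gal4 sites before minimal TATA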). Conditions: HeLa Gal4-ERK5 transactivation, 18 h, at 5 µM, stronger effect = higher value.
Where [14] appears, read: measured here: epithelial PC-3E GFP cell survival.
Setting [15] is: measured here: mesenchymal TEM4-18 mCherry cell survival.

For some assays here: Potency and affinity values are given separately. The source made the active and inactive calls.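 Rule for the calls, unless noted: active = at least 20% inhibition of 6-phosphogluconate dehydrogenase activity; inactive = the rest.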

Sequence of 6-phosphogluconate dehydrogenase, decarboxylating (Homo sapiens) (P52209 whole entry, looked up): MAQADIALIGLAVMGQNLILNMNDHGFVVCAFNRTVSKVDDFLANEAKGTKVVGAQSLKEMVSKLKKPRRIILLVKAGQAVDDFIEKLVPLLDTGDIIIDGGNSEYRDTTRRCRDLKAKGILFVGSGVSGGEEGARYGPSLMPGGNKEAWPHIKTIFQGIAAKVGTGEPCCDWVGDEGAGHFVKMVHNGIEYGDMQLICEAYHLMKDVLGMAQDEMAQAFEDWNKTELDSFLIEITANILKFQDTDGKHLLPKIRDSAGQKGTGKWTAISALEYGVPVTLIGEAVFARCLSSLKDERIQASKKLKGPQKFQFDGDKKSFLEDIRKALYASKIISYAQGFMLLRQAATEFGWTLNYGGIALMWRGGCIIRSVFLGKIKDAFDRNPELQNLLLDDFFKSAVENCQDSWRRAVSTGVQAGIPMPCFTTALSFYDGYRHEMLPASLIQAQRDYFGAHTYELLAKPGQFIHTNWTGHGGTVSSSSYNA
Sequence of Mitogen-activated protein kinase 7 (Homo sapiens) (Q13164 whole entry, looked up, the tested form may be a part): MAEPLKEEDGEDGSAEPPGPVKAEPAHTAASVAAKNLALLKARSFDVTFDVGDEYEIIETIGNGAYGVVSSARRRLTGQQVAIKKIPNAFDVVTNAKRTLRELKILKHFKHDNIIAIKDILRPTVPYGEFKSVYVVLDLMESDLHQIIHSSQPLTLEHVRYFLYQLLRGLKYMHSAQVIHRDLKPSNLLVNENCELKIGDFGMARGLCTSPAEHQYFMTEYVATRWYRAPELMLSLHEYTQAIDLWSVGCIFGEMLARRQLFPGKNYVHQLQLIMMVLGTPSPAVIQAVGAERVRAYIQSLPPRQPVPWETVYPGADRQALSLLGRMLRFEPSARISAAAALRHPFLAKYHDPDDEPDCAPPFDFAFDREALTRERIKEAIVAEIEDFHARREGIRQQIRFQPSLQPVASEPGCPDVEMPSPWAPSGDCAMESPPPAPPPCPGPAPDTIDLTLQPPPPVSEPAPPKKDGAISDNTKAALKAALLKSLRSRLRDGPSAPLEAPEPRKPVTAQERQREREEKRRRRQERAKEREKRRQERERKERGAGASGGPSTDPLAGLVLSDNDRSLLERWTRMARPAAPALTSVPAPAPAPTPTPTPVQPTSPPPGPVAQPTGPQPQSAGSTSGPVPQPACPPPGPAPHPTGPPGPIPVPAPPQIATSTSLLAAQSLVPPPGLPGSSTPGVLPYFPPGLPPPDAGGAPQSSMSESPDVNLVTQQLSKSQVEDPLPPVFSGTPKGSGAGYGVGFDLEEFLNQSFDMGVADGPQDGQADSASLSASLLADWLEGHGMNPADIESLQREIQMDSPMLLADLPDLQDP
Sequence of NAD(+) hydrolase SARM1 (Homo sapiens) (Q6SZW1 whole entry, looked up, the tested form may be a part): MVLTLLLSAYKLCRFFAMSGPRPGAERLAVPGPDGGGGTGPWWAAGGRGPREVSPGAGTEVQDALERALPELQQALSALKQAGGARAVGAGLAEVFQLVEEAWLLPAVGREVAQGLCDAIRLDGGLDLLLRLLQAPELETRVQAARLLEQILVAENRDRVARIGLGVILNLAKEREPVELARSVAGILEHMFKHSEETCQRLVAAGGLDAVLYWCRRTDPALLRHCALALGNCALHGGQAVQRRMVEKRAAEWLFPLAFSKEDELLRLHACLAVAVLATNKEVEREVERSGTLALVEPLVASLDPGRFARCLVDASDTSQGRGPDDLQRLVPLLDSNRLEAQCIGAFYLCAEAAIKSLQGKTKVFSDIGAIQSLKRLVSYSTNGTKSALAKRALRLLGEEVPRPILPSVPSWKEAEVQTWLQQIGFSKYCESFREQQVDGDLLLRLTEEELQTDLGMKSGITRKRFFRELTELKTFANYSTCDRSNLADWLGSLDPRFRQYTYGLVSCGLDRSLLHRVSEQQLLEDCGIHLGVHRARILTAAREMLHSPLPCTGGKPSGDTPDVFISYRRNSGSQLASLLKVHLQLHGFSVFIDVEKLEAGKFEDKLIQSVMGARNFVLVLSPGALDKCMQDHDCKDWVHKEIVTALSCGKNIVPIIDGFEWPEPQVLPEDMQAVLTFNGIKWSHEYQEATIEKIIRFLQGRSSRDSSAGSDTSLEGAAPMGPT

In the case of `NCC(O)CC(=O)O` (stereo unspecified), the inhibition in [1] is 11.2%; in test [10] it was -18.3% (inactive). The compound further returned a score in test [2] of 1.7. Also, the rescue above control in test [3] is -10.6. Further, the cytochrome c release ratio in test [4] is 1.09. In [5], this compound had an inhibition of aggregation of 57.7%. Moreover, the glutamate uptake change in test [6] was 9.66%. For the same compound, in test [7], the inclusion score was determined as 2. Besides, in [8], the aggregation suppression score came to 1.63. In test [9], the parasite load remaining was 157% (inactive). Moreover, the viability in test [9] is 91.4%. In addition, the red/green cell ratio (normalised) in test [11] was 0.75 (inactive). Further, the normalised cell number turned out to be 1.28 in [11] (setting [14]) and 0.96 in [11] (setting [15]). Further, the remaining NAD in test [12] is 10 nM (inactive). In addition, the luciferase signal in [13] is 44 AU (inactive).

For `COc1cc(OC)c2c(=O)c(-c3ccc4c(c3)OCO4)coc2c1`, the inhibition in test [10] is 7.77% (inactive). Further, the red/green cell ratio (normalised) in test [11] is 1.06 (inactive). Also, the normalised cell number in [11] (setting [14]) turned out to be 1.13; in test [11] (setting [15]), 1.2. Moreover, in test [13], the luciferase signal is 92 AU (inactive).

In the case of `COc1ccc2c(c1)OC[C@@H](Cc1ccc(OC)c(OC)c1)[C@H]2O`, in [10], the inhibition was 15.8% (inactive). Moreover, the red/green cell ratio (normalised) in test [11] is 1.09 (inactive). Further, the normalised cell number in [11] (setting [14]) came to 0.98; in test [11] (setting [15]) it was 1.07. For the same compound, the luciferase signal in test [13] is 76 AU (inactive).

As to `CC1(C)CC2C1CCC1(C)OC1CCC2(C)O` (stereo unspecified), in [10], the inhibition is 19.1% (inactive). The red/green cell ratio (normalised) in test [11] is 1.05 (inactive). For the same compound, the normalised cell number in test [11] (setting [14]) came to 0.98; in test [11] (setting [15]), 1.02. Further, in test [13], the luciferase signal is 620 AU (active).

For the compound `COC(=O)[C@@H]1OC(=O)C2OC23[C@@]1(C)CCC1[C@]2(C)C(C[C@@H](O)[C@]13C)C(C)(C)[C@H](OC(C)=O)C[C@@H]2OC(C)=O` (stereo partly specified), the inhibition in test [10] was -0.817% (inactive). Besides, the red/green cell ratio (normalised) in test [11] was 0.93 (inactive). Moreover, the results for the normalised cell number in test [11] (setting [14]) and in [11] (setting [15]) were 1.09 and 1.02, respectively. For the same compound, the luciferase signal in test [13] is 64 AU (inactive).

For `N[C@@H](C(=O)O)[C@@H](O)[C@H](O)[C@H](O)CO`, the inhibition in [10] was 9.87% (inactive). The red/green cell ratio (normalised) in test [11] was 1.16 (inactive). Besides, the normalised cell number in test [11] (setting [14]) came to 1.02; in [11] (setting [15]) it was 1.18. The luciferase signal in test [13] was 108 AU (inactive).

As to `Oc1cc(O)c2c(c1)O[C@H](c1cc(O)c(O)c(O)c1)[C@H](O)C2`, in test [10], the inhibition was -13.7% (inactive). Besides, the red/green cell ratio (normalised) in test [11] is 1.12 (inactive). The results for the normalised cell number in test [11] (setting [14]) and in test [11] (setting [15]) were 0.76 and 0.85, respectively. In test [13], the luciferase signal was 172 AU (inactive).

Consider `C=C[C@@](C)(O)CCC1C(=C)C[C@H](O)C2C(C)(C)CCCC12C` (stereo partly specified), for which the inhibition in test [10] was 15.2% (inactive). In addition, in [11], the red/green cell ratio (normalised) was 0.87 (inactive). In addition, the values for the normalised cell number in [11] (setting [14]) and in [11] (setting [15]) were 1.07 and 0.93, respectively. Besides, in [13], the luciferase signal was 64 AU (inactive).

As to `CC1=C(/C=C/C(C)=C/C=C/C(C)=C/C=C/C=C(C)/C=C/C=C(C)/C=C/C(=O)[C@]2(C)C[C@@H](O)CC2(C)C)C(C)(C)C[C@H](O)C1`, in test [10], the inhibition is 1.92% (inactive). For the same compound, in test [11], the red/green cell ratio (normalised) is 1.16 (inactive). The normalised cell number in test [11] (setting [14]) turned out to be 0.85; in test [11] (setting [15]) it was 0.98. For the same compound, the luciferase signal in [13] was 20 AU (inactive).

Take `C=C1CCC(C2CC(=O)OC2=O)C(=O)CCC2C1CC2(C)C` (stereo unspecified): in [10], the inhibition was 13.1% (inactive). The red/green cell ratio (normalised) in [11] is 0.84 (inactive). Besides, the normalised cell number in [11] (setting [14]) is 1.27; in test [11] (setting [15]), 1.06. Also, in test [13], the luciferase signal is 144 AU (inactive).

`O=C(CC(=O)c1ccccc1)c1ccccc1`: the inhibition in test [10] is 21.3% (active). The red/green cell ratio (normalised) in test [11] is 0.84 (inactive). The normalised cell number in test [11] (setting [14]) turned out to be 1.16; in test [11] (setting [15]) it was 0.97. In test [13], the luciferase signal is 80 AU (inactive).

Take `C=C1C(N)CC2CC1C2(C)C` (stereo unspecified): in test [10], the inhibition was 16.7% (inactive). Moreover, the red/green cell ratio (normalised) in [11] is 1.05 (inactive). The normalised cell number was determined as 1.09 in test [11] (setting [14]) and 1.15 in test [11] (setting [15]). The luciferase signal in test [13] was 60 AU (inactive).

With `CCc1ccc2c(O)c3c(cc2c1C(=O)OC)C(=O)c1c(O)ccc(O)c1C3=O`, the inhibition in [10] is -5.67% (inactive). The red/green cell ratio (normalised) in test [11] is 0.83 (inactive). The normalised cell number in test [11] (setting [14]) turned out to be 1.11; in test [11] (setting [15]), 0.92. In addition, in [13], the luciferase signal is 44 AU (inactive).

As for `CC(C)=CC1C(C(=O)O)C1(C)C` (stereo unspecified), the inhibition in test [10] was -0.837% (inactive). In addition, the red/green cell ratio (normalised) in test [11] is 1.07 (inactive). Further, the normalised cell number turned out to be 0.96 in test [11] (setting [14]) and 1.03 in [11] (setting [15]). In test [13], the luciferase signal was 44 AU (inactive).

As to `COc1c(-c2coc3cc4c(cc3c2=O)CC(OC(C)=O)C(C)(C)O4)ccc2c1C=CC(C)(C)O2` (stereo unspecified), in test [10], the inhibition is 13.9% (inactive). Further, in test [11], the red/green cell ratio (normalised) is 0.78 (inactive). Further, the figures for the normalised cell number in [11] (setting [14]) and in [11] (setting [15]) were 1.02 and 0.8, respectively. Also, in [13], the luciferase signal is 56 AU (inactive).

With `Cc1cc(=O)oc2cc(O)c(O)cc12`, in test [10], the inhibition is 8.55% (inactive). In test [11], the red/green cell ratio (normalised) was 0.79 (inactive). Also, the values for the normalised cell number in [11] (setting [14]) and in [11] (setting [15]) were 1.15 and 0.91, respectively. In addition, in test [13], the luciferase signal is 60 AU (inactive).

Turning to `C=C(C)C1CC=C(CO)CC1` (stereo unspecified), the inhibition in test [10] was 1.85% (inactive). In addition, the red/green cell ratio (normalised) in test [11] was 1.04 (inactive). In addition, the normalised cell number worked out at 0.95 in [11] (setting [14]) and 0.99 in [11] (setting [15]). In addition, the luciferase signal in test [13] is 68 AU (inactive).

Turning to `Cc1cc(OC(=O)c2c(C)cc(O)cc2O)cc(O)c1C(=O)O`, the inhibition in [10] was 1.29% (inactive). Also, the red/green cell ratio (normalised) in test [11] is 0.82 (inactive). The normalised cell number in test [11] (setting [14]) amounted to 1.06; in [11] (setting [15]), 0.87. For the same compound, in [13], the luciferase signal was 12 AU (inactive).

Regarding `O=C(Nc1ccccc1)Nc1ccccc1`, the inhibition in test [10] is 0.726% (inactive). In addition, in test [11], the red/green cell ratio (normalised) was 0.79 (inactive). Moreover, the values for the normalised cell number in test [11] (setting [14]) and in test [11] (setting [15]) were 1.16 and 0.91, respectively. For the same compound, the luciferase signal in test [13] is 108 AU (inactive).

For `COc1ccc(C(=O)CC(=O)O)c2c1C=CC(C)(C)O2`, the inhibition in test [10] was 10.2% (inactive). Also, the red/green cell ratio (normalised) in test [11] is 0.95 (inactive). The values for the normalised cell number in test [11] (setting [14]) and in test [11] (setting [15]) were 0.98 and 0.93, respectively. The luciferase signal in [13] was 60 AU (inactive).

Take `CC(=O)O[C@H]1C[C@@H](OC(C)=O)C(C)(C)C2CC(=O)[C@]3(C)C(CC[C@@]4(C)[C@H](c5ccoc5)OC(=O)[C@H]5O[C@]543)[C@]21C` (stereo partly specified): the inhibition in test [10] is 6.24% (inactive). Besides, the red/green cell ratio (normalised) in [11] was 0.93 (inactive). The normalised cell number came to 0.94 in test [11] (setting [14]) and 0.87 in [11] (setting [15]). The luciferase signal in test [13] was 16 AU (inactive).

As for `O=c1cc(-c2cc(O)c(O)c(O)c2)oc2cc(O)cc(O)c12`, the inhibition in [10] was 5.62% (inactive). In addition, the red/green cell ratio (normalised) in test [11] was 1.14 (inactive). The normalised cell number in [11] (setting [14]) came to 0.99; in test [11] (setting [15]), 1.12. Further, the luciferase signal in [13] is 72 AU (inactive).

Regarding `COc1ccc(-c2c(O)c3c(OC)c4c(cc3oc2=O)OC(C)(C)C=C4)cc1`, the inhibition in test [10] was 11.4% (inactive). For the same compound, the red/green cell ratio (normalised) in test [11] is 0.9 (inactive). The normalised cell number worked out at 1.02 in test [11] (setting [14]) and 0.92 in test [11] (setting [15]). Also, in test [13], the luciferase signal was 88 AU (inactive).

With `O=C(Oc1cc(O)cc2c1C[C@@H](OC(=O)c1cc(O)c(O)c(O)c1)[C@@H](c1cc(O)c(O)c(O)c1)O2)c1cc(O)c(O)c(O)c1`, the inhibition in test [10] was 10.8% (inactive). Also, the red/green cell ratio (normalised) in test [11] is 1.04 (inactive). The normalised cell number in test [11] (setting [14]) is 0.96; in [11] (setting [15]) it was 0.99. The luciferase signal in test [13] was 44 AU (inactive).
